Mtb FBA inh: inhibitors of M. tuberculosis fructose-bisphosphate aldolase; P9WQA3; purified M. tuberculosis FBA, fluorescence read-out; inhibition, % at 1 µM; 360,000 compounds, 2.3% hits; AID 588726;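 also: 0% = vehicle and 100% = reference inhibitor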
Target sequence (P9WQA3 whole entry, looked up): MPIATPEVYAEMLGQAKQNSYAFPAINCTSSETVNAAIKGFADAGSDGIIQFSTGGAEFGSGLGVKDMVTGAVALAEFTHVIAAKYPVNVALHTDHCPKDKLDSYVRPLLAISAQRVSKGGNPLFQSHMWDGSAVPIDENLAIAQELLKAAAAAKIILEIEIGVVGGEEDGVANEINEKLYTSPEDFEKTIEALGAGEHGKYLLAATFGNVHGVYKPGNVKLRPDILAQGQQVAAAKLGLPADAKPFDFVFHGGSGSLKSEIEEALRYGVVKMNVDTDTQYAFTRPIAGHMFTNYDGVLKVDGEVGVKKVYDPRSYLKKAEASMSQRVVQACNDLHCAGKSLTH
BioA inh: BioA (M. tuberculosis) enzyme inhibition; inhibition, % at 9.99 µM; 360,000 compounds, 0.096% hits; purified M. tuberculosis BioA enzyme, plate reader; AID 602481; in the data active = inhibition above about 40%
Rv3671c inh: inhibitors of M. tuberculosis serine protease Rv3671c; P9WHR9; inhibition, % at 5.96 µM; 320,000 compounds, 0.048% hits; in the data active = inhibition above about 38%;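 also: extracellular domain of Rv3671c used as enzyme; 0% = enzyme with DMSO and 100% = no enzyme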
GDH-TPI counter-1: GDH-TPI coupled enzyme inhibition counter-screen; AID 588335; 360,000 compounds, 1.2% hits; inhibition, % at 4.8 µM; GDH-TPI coupled enzyme counterscreen, NADH absorbance; in the data active = inhibition above about 30%;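 also: 0% = DMSO wells and 100% = wells lacking the enzyme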
FadD28 binding: blocks FadD28 binding to the bisubstrate probe; AID 588549; inhibition, % at 12.5 µM; fluorescence polarization; 360,000 compounds, 0.22% hits; in the data active = inhibition above about 8.5%, passing the limit was not always enough
Mtb FBA confirm: Mtb FBA inhibition, confirmed. 5,600 compounds, 78% hits. purified M. tuberculosis FBA, fluorescence read-out. inhibition, % at 1 µM. shares compounds with Mtb FBA inh;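 also: 0% = vehicle wells and 100% = reference inhibitor wells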
GDH-TPI counter-2: inhibits GDH-TPI coupling enzymes, flagging Mtb FBA hits. shares compounds with Mtb FBA inh. GDH-TPI coupled enzyme counterscreen, fluorescence. inhibition, % at 1 µM. 5,600 compounds, 81% hits. AID 652141; in the data active = inhibition above about 10%
* hit, by the source's call; x = no result shown; + = active, no number. Rows were chosen to be rich in hits. Some 3% of all compounds tested hit in one or more screens of this group. Rule as the data show it, unless noted: active = inhibition above about 27%; inactive = the rest.

SMILES	Mtb FBA inh	BioA inh	Rv3671c inh	GDH-TPI counter-1	FadD28 binding	Mtb FBA confirm	GDH-TPI counter-2
CCOc1ccc(C(=O)NCc2ccccc2OC)cc1	3	-4	-3	11	-1	x	x
COCC(=O)N1[C@@H]2c3ccc(C4=CCCC4)c(=O)n3C[C@@H]2[C@@H](CO)[C@@H]1C(=O)N1CCCCC1	x	-1	x	x	x	x	x
COC(=O)c1ccc2nc(-c3ccc(S(C)(=O)=O)cc3)cn2c1	36*	x	1	-6	-4	141*	142*
O=C(O)CCN1C(=O)c2ccc(NC(=O)c3cccs3)cc2C1=O	32*	-1	3	16	-5	183*	171*
C[C@H]1CN([C@@H](C)CO)C(=O)CCCn2cc(nn2)CO[C@H]1CN(C)C(=O)C1CCCCC1	x	0	x	x	x	x	x
O=C(NN=Cc1ccc(O)cc1O)c1ccccc1NS(=O)(=O)c1cccs1	41*	5	19	6	2	-3	-1
CCOc1cccc(-c2cc(NCCc3ccccn3)n3nccc3n2)c1	35*	0	x	7	-1	87*	71*
CO[C@@H]1CN(C)C(=O)c2ccc(NS(C)(=O)=O)cc2OC[C@H](C)N(C(=O)CC2CC2)C[C@H]1C	x	2	x	x	x	x	x
CN(C)CC1CC/C(=C\c2ccc(O)cc2)C1=O (stereo unspecified)	-8	x	x	12	-5	x	x
Cc1csc2ncc(C(=O)Nc3ccon3)c(=O)n12	55*	x	-3	19	-2	124*	105*
C[C@@H]1CN([C@H](C)CO)C(=O)c2cc(NC(=O)C3CC3)ccc2O[C@@H]1CN(C)S(=O)(=O)c1ccc(Cl)cc1	x	0	x	x	x	x	x
COc1ccc(/C=C2\CCOC2=O)cc1	2	9	-4	16	-2	x	x
CCCOc1ccc(-c2nc(C#N)c(N3CCc4ccccc4C3)o2)cc1	7	-2	-5	21	-1	x	x
CNC[C@H]1Oc2c(NC(=O)Nc3ccccc3)cccc2C(=O)N([C@H](C)CO)C[C@@H]1C	x	-2	x	x	x	x	x
CCN1CCCC1CNC(=O)c1cc2cc(F)ccc2[nH]1 (stereo unspecified)	30*	0	7	-1	-5	+	+
CC(/C=C1\SC(=S)N(CCCC(=O)Nc2ccc(C(=O)O)c(O)c2)C1=O)=C\c1ccccc1	x	x	-14	x	x	x	x
CCCC(=O)Nc1cc(OC)c(OC)cc1C(=O)O	-3	-2	5	-3	0	x	x
Cc1ccc(-c2cc(-c3ccccc3)cc(-c3ccccc3)[n+]2-c2ccc(C(=O)O)cc2)cc1	29*	4	7	26	0	49*	46*
Cc1cc(=O)[nH]c2cc(Cl)ccc12	1	0	-5	12	-2	x	x
CCNC(=S)Nc1cc2oc3ccccc3c2cc1OC	31*	1	2	7	-2	4	5
Cc1cc(C)c2c(N)c(C(=O)NN3CC(=O)N(c4ccccc4)CC3=O)sc2n1	57*	x	8	2	-2	188*	129*
Cc1noc(C)c1NC(=O)Nc1ccc2c(c1)C(=O)N([C@H](C)CO)C[C@H](C)[C@@H](CN(C)C(=O)Nc1ccc(F)cc1)O2	x	0	x	x	x	x	x
Cc1ccc(-c2nc3c(c(=O)[nH]c(=O)n3Cc3ccccc3)n2C)s1	x	x	-17	x	x	x	x
CCC(C)NC(=O)c1cc2c(=O)n(CC)c3ccccc3c2s1 (stereo unspecified)	48*	-2	1	18	-2	100*	92*
COC(=O)C1=CN(c2cc(C)cc(C)c2)C=C(C(=O)OC)C1c1ccc(OC)c(O)c1	5	-1	-6	8	x	x	x
SMILES	Mtb FBA inh	BioA inh	Rv3671c inh	GDH-TPI counter-1	FadD28 binding	Mtb FBA confirm	GDH-TPI counter-2
CCC(C)(C)n1nnnc1C(c1cc2cc3c(cc2[nH]c1=O)OCO3)N1CCN(C)CC1 (stereo unspecified)	59*	x	-8	25	-3	32*	28*
Cc1ccc(CNc2oc(-c3ccco3)nc2C#N)cc1	54*	2	-6	16	-3	3	4
COc1ccc2oc(C(=O)OCC(=O)Nc3ccc(C(=O)N(C)C)cc3)c(C)c2c1	28*	1	9	9	0	44*	44*
CO[C@H]1CN(C)C(=O)c2cc(NC(=O)C3CCOCC3)ccc2OC[C@@H](C)N(CC2CC2)C[C@H]1C	x	-2	x	x	x	x	x
CN1C(=O)c2cc(NC(=O)C3CCCC3)ccc2OC[C@H]2O[C@@H](CC(=O)O)CC[C@H]21	x	1	x	x	x	x	x
CCCN(CCC)CCCNC(=O)c1cc2c(=O)n(CC)c3ccccc3c2s1	27*	0	5	17	-1	+	+
O=C(COC(=O)c1cccc(Cl)c1)NCc1ccccc1	-2	-2	-4	2	0	x	x
Cc1nnc(NC(=O)COc2ccc3c(C)cc(=O)oc3c2)s1	40*	-1	2	10	-1	192*	144*
CN1CCc2c1nc1ccccc1c2N (tested in a mixture with another compound)	29*	0	-4	9	-4	96*	83*
CCc1cccc(Nc2c([N+](=O)[O-])cc(C(=O)N3CC(=O)Nc4ccccc43)cc2[N+](=O)[O-])c1	111*	x	2	16	0	145*	103*
Cc1ccc(C2=CC(c3ccccc3)n3ncnc3N2)cc1 (stereo unspecified)	67*	-2	-11	3	-13	88*	67*
COc1ccc2c(c1)c(=O)oc1c(C)c(OCc3ccc(C(=O)O)cc3)ccc12	4	-1	-9	5	-3	x	x
COc1ccccc1C(=O)N1C[C@H]2[C@@H](c3ccccc31)[C@H](CO)N2C(=O)Cc1ccccc1	x	2	x	x	x	x	x
Nc1nc2ccccc2nc1N	51*	1	2	3	-1	69*	61*
CC(C)(C)CC(C)(C)Nc1c(-c2ccc(O)cc2)nc2cnccn12	59*	2	-7	15	-2	+	+
C[C@@H]1CCCCO[C@H](CN(C)C(=O)Nc2ccc3c(c2)OCO3)[C@H](C)CN([C@@H](C)CO)C(=O)c2cc(NS(=O)(=O)c3cccs3)ccc2O1	x	1	x	x	x	x	x
CCOC(=O)c1nn(-c2ccc(Cl)cc2)c2nc(CC)c(C#N)c(=O)n12	37*	-2	-6	21	2	1	1
O=C(NCC1CC1)[C@@H]1[C@@H](CO)[C@@H]2Cn3c(cccc3=O)[C@@H]2N1Cc1cncnc1	x	0	x	x	x	x	x
CC(C)CCOCC(=O)Oc1ccccc1C(=O)O	34*	1	3	-3	0	-5	-4
O=C(C[C@@H]1CC[C@@H]2[C@H](COC[C@H](O)CN2C(=O)c2cccnc2)O1)NCc1ccc(-c2ccccc2)cc1	x	-2	x	x	x	x	x
CC(C)(C)NC(=O)C[C@H]1C[C@H](C(=O)N2CCCCC2)[C@@]2(C)c3[nH]c4cc(-c5ccco5)ccc4c3CCN2C1=O	21	0	x	3	-3	x	x
COC(=O)C1=C(C)NC(=O)NC1c1ccc(N2CCC(c3ccccc3)=N2)cc1 (stereo unspecified)	78*	0	-1	11	-4	109*	78*

Screening results deposited in PubChem by several laboratories.
